For 14 compounds, growth results are on record in PubChem BioAssay (NCI).

About 83,000 compounds went through this panel and 20% of them were active in at least one assay; those are over-represented in the sample as a whole.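 Note: values are percent growth. 100 is the growth of untreated cells, values between 100 and 0 indicate rising inhibition; between -100 and 0 indicates cell death.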 Active and inactive are the calls of the source. Rule for the calls: active = growth percent below 10; inactive = the rest.

In the experiment the test system is MDA-MB-468 breast. The experiment is described as follows: NCI-60 one-dose screen, 48 h (100 = growth as untreated, 0 = no growth, -100 = all killed). As to conditions: 10 µM unless noted.
Regarding `Clc1ccc(C2=NN(c3ccccc3)[C@H](c3cn(-c4ccccc4)nc3-c3ccccc3)C2)cc1`, the growth was 109% (inactive).
Take `O=S(=O)(Nc1ccc(F)cc1F)c1ccc(-c2cnc(C3CC3)o2)cc1`: the growth is 2.58% (active).
For the compound `Fc1ccc(Nc2ncnc3ccc(-c4cnc5[nH]ccc5c4)cc23)cc1Cl`, the growth is -29.7% (active).
As for `O=c1[nH]c(=O)n(Cc2ccc(F)cc2)cc1F`, the growth is 102% [50 µM] (inactive).
Take `COc1cc(/C=C/C(=O)c2ccc(Nc3ncnc4ccccc34)cc2)cc(OC)c1`: the growth was 28.8% (inactive).
Turning to `COc1cc(/C=C\c2cc(/C=C\c3ccc(O)c(OC)c3)n(C(=O)CNc3ccc(Cl)cc3)n2)ccc1O`, the growth is 1.63% (active).
As for `COc1ccc(-c2cc(C(=O)Nc3nc4cc(C)c(C)cc4s3)nc3cc(-c4ccccc4)nn23)cc1OC`, the growth was 109% (inactive).
`Cc1ccc(/C=C/CC(=O)Nc2ccc(C(=O)Nc3ccc(F)cc3N)cc2)cn1`: the growth is 53.5% (inactive).
For `O=C(COc1cccc(/C=C2\Cc3ccc(Cl)cc3C2=O)c1)Nc1nccs1`, the growth is 21.9% (inactive).
Regarding `O=C(/C=C/c1cc([N+](=O)[O-])ccc1Cl)c1ccccc1`, the growth is 57.6% (inactive).
Regarding `O=C(N/N=C/c1ccc(Br)s1)c1[nH]c2ccc(Br)cc2c1-c1ccccc1`, the growth was -5.18% (active).
On to `Brc1cccc(-c2cc(-c3ccc4c(c3)OCCCO4)[nH]n2)c1`, for which the growth is 50.6% [25 µM] (inactive).
`CCOC(=O)C1=C(C)NC(C)=C(C(=O)OCC)C1c1cc(Br)c(O)c(OC)c1`: the growth was 20.4% (inactive).
The value for `Cc1cc(N)c2cc(NC(=O)/C=C\c3ccccc3Cl)ccc2n1` was -81.1% (active).
